Laboratory results published in PubChem BioAssay AID434970 (Sanford-Burnham Center for Chemical Genomics, 2010).
The whole screen tested about 11,000 compounds, of which about 310 (2.8%) were called active. No stated cut-off is given here; in the data, active means activity change below about -85%; inactive means the rest. The entries come from a sample that favours actives as a whole.

System: intestinal alkaline phosphatase [Mus musculus]
Assay: mouse intestinal phosphatase enzyme activation – biochemical, luminescence, single concentration, confirmation (AID 434970)
Details: purified mouse IAP, CDP-Star luminescence, 30 min, at 10 µM; activation factor: measured here: IAP activation factor, stronger effect = higher value; activity change, negative = activation: stronger effect = lower value

Structure (SMILES)	activation factor	activity change, negative = activation
COC(=O)c1ccccc1NC(=O)CN(CCc1ccccc1)S(C)(=O)=O	1.04	-3.75% (inactive)
N/C(COc1cccc(Cl)c1)=N\NS(=O)(=O)c1ccccc1	0.875	12.6% (inactive)
Cc1cc(Br)cc2c1NC(=O)C2(c1c(C)n(C)n(-c2ccccc2)c1=O)c1c(C)n(C)n(-c2ccccc2)c1=O	1.02	-2.5% (inactive)
CCOC(=O)CNC(=O)Nc1cccc(Cl)c1C	1.04	-4.45% (inactive)
Clc1ccc2nc(C3CCN(Cc4nnnn4C4CCCCC4)CC3)[nH]c2c1	1.15	-14.6% (inactive)
COc1ccc(-c2noc(CCC(=O)N3CCN(c4ccc(F)cc4)CC3)n2)cc1	1.1	-10.3% (inactive)
Cc1c(C(=O)Nc2ccc(Cl)cc2)c2ccccn2c1C(=O)c1ccccc1	1.02	-1.8% (inactive)
O=C1OCCN1C(=O)[C@H]1[C@H](c2ccccc2)C(c2cccc(Cl)c2)=NN1c1ccccc1	1.01	-1.05% (inactive)
CN(c1cccc(NC(=O)Nc2cccc(Cl)c2)c1)S(C)(=O)=O	2.47	-147% (active)
CC(C)C(=O)Nc1ncc(C(F)(F)F)cc1Cl	1.02	-2.1% (inactive)
CCSc1sccc1C1C(C#N)=C(N)N(c2cccnc2)C2=C1C(=O)CCC2 (stereo unspecified)	0.703	29.8% (inactive)
CC(C)(C)c1nc(NC(=O)Nc2ccccc2)sc1Br	2.12	-112% (active)
O=C(Cc1ccccc1Cl)Nc1cccc(S(=O)(=O)N2CCCCCC2)c1	1.61	-60.6% (inactive)
Cc1ccc(N2C(=O)c3ccc(C(=O)Nc4cccnc4)cc3C2=O)c(C)c1	0.946	5.45% (inactive)
CSCCC(NC(=O)c1ccc(=O)n(C)n1)c1nc2ccccc2[nH]1 (stereo unspecified)	0.931	6.9% (inactive)
Cc1nn(C(C)C)c(C)c1CN1CCC(C(=O)Nc2cccc(-c3cccc(F)c3)c2)CC1	4.89	-389% (active)
Cc1noc(-c2ccccc2)c1NC(=O)Nc1ccc(Cl)cc1	1.7	-70.2% (inactive)
CCOc1ccc(-c2nnc(-c3cccnc3)o2)cc1OCC	0.916	8.35% (inactive)
COc1ccc(N2CCN(c3nc(NCCO)nc(N4CCOCC4)n3)CC2)cc1	0.927	7.25% (inactive)
CCN(CC)C(=O)[C@H]1CC(CC(=O)NC/C=C(\C)CCC=C(C)C)C(=O)N2CCc3c([nH]c4ccc(OC)cc34)[C@]12C (stereo partly specified)	1.25	-24.9% (inactive)
CC(C)CN(C(=O)COC(=O)Cn1cnc2ccccc2c1=O)C1CCS(=O)(=O)C1 (stereo unspecified)	0.927	7.25% (inactive)

Structure (SMILES)	activation factor	activity change, negative = activation
O=C(Nc1c(-c2ccccc2)nc2sccn12)c1ccccc1	0.907	9.25% (inactive)
CC(NC(=S)NCc1ccc(F)cc1)C12CC3CC(CC(C3)C1)C2 (stereo unspecified)	4.19	-319% (active)
CCOC(=O)c1c(C)[nH]c(O)c1C=Nc1ccc(C(F)(F)F)cc1	0.846	15.4% (inactive)
COC(=O)[C@H]1C2CCC(C(=O)OC)(CC2)[C@H]1C(=O)OC	0.915	8.55% (inactive)
CCOc1ccc(C(=S)N2CCCC2)cc1	0.949	5.1% (inactive)
O=C(Nc1ccccc1N1CCN(c2ccccc2)CC1)C12CC3CC(CC(C3)C1)C2	0.927	7.25% (inactive)
CCOc1ccccc1N(CC(=O)NC1CCCCC1)S(C)(=O)=O	0.972	2.85% (inactive)
COc1cccc(OCC(=O)Nc2ccccc2NC(C)=O)c1	1.08	-8.25% (inactive)
Cc1ccc(NC(=O)Cn2cnc(C(=O)Nc3ccc(C)c(C)c3)n2)cc1C	1.05	-4.9% (inactive)
O=C(Nc1ccc(Br)cc1)NC1CCCCCCC1	2.74	-174% (active)
Cn1c(C(=O)NCc2ccccc2)cc2oc3ccccc3c21	1.14	-14.4% (inactive)
O=C(Nc1cccc(Cl)c1)Nc1nc(-c2ccccc2)cs1	2.16	-116% (active)
C=CCn1c(=O)c2ccccc2n2c(Sc3nnnn3-c3ccccc3)nnc12	1	-0.35% (inactive)
S=C(Nc1cc(Cl)cc(Cl)c1)NC1CCN(Cc2ccccc2)CC1	1.54	-53.5% (inactive)
FC(F)(F)c1ccc(NC(=S)NC2CCCCC2)cc1	1.25	-24.9% (inactive)
COc1ccc(NC(=O)Nc2ccc3c(c2)C(=O)N([C@H](C)CO)C[C@H](C)[C@@H](CN(C)S(=O)(=O)c2ccc(F)cc2)O3)cc1	2.01	-101% (active)
O=C(NCc1ccccc1)NC1CC2CCC(C1)N2Cc1ccco1 (stereo unspecified)	1.08	-7.85% (inactive)
CCOC(=O)c1cnc(SCc2cccc(C)c2)nc1N	1.08	-7.85% (inactive)
Cc1oc(S(=O)(=O)N2CCCCC2)cc1NC(=O)Nc1ccc(Cl)cc1	1.42	-41.8% (inactive)
CSc1ccc(-c2nc(CSCC(=O)NCCCN3CCOCC3)c(C)o2)cc1	0.847	15.3% (inactive)
CC(C)(C)c1ccc(NC(=O)NC2CCCc3ccccc32)cc1 (stereo unspecified)	3.53	-253% (active)

Structure (SMILES)	activation factor	activity change, negative = activation
COc1ccc(CC(NC(C)=O)C(=O)NC2CCN(C(=O)c3cnccn3)CC2)cc1 (stereo unspecified)	0.93	7% (inactive)
O=C(N/C=C/c1ccccc1)Nc1ccc(Cl)cc1	2.71	-171% (active)
Cc1ccc(NC(=O)C2CCN(C(=O)NC3CCCCC3)CC2)c(C)c1	1.02	-1.95% (inactive)
Cc1nc(CC(=O)Nc2nc(-c3ccccc3)cs2)cs1	0.961	3.9% (inactive)
CCOC(=O)c1ccc(NC(=O)NC2CC3CCC(C2)N3Cc2nnnn2Cc2ccco2)cc1 (stereo unspecified)	1.95	-94.8% (inactive)
OC[C@@H]1[C@@H](c2ccc(Cl)cc2)C(c2cccc(Cl)c2)=NN1c1ccccc1	2.2	-120% (active)
O=C1C[C@@H]2CCN3C(=O)CCC[C@@H]([C@H]23)[C@@H]1Cc1ccccc1	0.964	3.55% (inactive)
Cc1ccc(C)c(S(=O)(=O)N2CCN(CC(=O)NC(=O)NCc3ccccc3)CC2)c1	0.972	2.8% (inactive)
CCOC(=O)c1cccc(NC(=O)CCS(=O)(=O)c2cccs2)c1	1.01	-0.85% (inactive)
COc1cccc(CNC(=O)c2ccc(NC(=O)C3CCCO3)cc2)c1 (stereo unspecified)	0.932	6.8% (inactive)
OC[C@@H]1[C@@H](c2ccc(Cl)cc2)C(c2ccccc2)=NN1c1ccccc1	1.77	-76.8% (inactive)
COc1cc(NC(=O)CCN2CCN(Cc3ccccc3)CC2)cc(OC)c1	0.978	2.15% (inactive)
CSc1cccc(NC(=O)C2CCN(S(=O)(=O)c3ccc(F)cc3)CC2)c1	1.98	-97.7% (active)
Cc1cc(=O)n(CCO)c(O)c1C#N	1.02	-1.65% (inactive)
CC1(C)Cc2noc(N)c2C(C)(C)N1OC(=O)c1cccs1	1.04	-3.75% (inactive)
O=C(Nc1cnn(Cc2ccccc2)c1)NC12CC3CC(CC(C3)C1)C2	2.05	-105% (active)
Cc1noc(C)c1S(=O)(=O)N1CCC(C(=O)NCCN2CCC(C)CC2)CC1	1.01	-1.4% (inactive)
COc1ccc(CN2C3CCCC2CC(NC(=O)Nc2cccc(C)c2)C3)cc1 (stereo unspecified)	10.5	-954% (active)
CCC1CCCCN1CCCNC(=O)c1ccc2c(=O)n(Cc3ccc(OC)cc3)c(=O)[nH]c2c1 (stereo unspecified)	0.925	7.5% (inactive)
CCCc1c(NC(=O)Nc2ccc(F)cc2)cnn1-c1ccc(Cl)cc1	2.42	-142% (active)
O=C(CN1CCCCCC1)Nc1ccccc1F	0.954	4.6% (inactive)

Structure (SMILES)	activation factor	activity change, negative = activation
C#CCOCCOCCOCCNc1nc(N2CCN(C(=O)CCCCCCCCCCNC(=O)[C@@H](CCSC)n3cc(CCO)nn3)CC2)nc(N2CCN(C(=O)CCCCCCCCCCNC(=O)[C@H]([C@@H](C)CC)n3cc(CCCCN=C(N)N)nn3)CC2)n1	22.1	-2110% (active)
Cc1ccc(NC(=O)C2C(c3ccccc3)C2(Cl)Cl)c(C)c1 (stereo unspecified)	1.59	-59.4% (inactive)
Cc1cc(NC(=O)Nc2cccc(Cl)c2)n(-c2ccccc2)n1	1.97	-97.1% (active)
CCCCSCCCNC(=O)Nc1ccc(CC)cc1	1.39	-38.9% (inactive)
Cc1cccc(-c2noc(CCC(=O)N3CCN(c4cc(C)ccc4C)CC3)n2)c1	0.938	6.25% (inactive)
O=C(O)Cn1c(SCc2cccc3ccccc23)nc2ccccc21	1.09	-9.2% (inactive)
Cc1c(C(=O)N2CCN(c3ncccn3)CC2)sc2nc3n(c(=O)c12)CCCC3	1.11	-11.4% (inactive)
OCCN1CCN(C(=S)c2ccc(Cl)c(Cl)c2)CC1	0.845	15.5% (inactive)
CC(C)COc1ccc(CNC(=S)NCc2ccccc2)cc1	1.12	-11.7% (inactive)
CCOC(=O)c1sc(N=NC2=C(O)CCCC2=O)c(C(=O)OCC)c1C	0.794	20.6% (inactive)
Cc1c(CN2CCC(C(=O)Nc3cccc(-c4cccc(Cl)c4)c3)CC2)cnn1C	4.12	-312% (active)
C[C@@H]1CN([C@H](C)CO)C(=O)Cc2cc(NC(=O)Nc3ccccc3)ccc2O[C@@H]1CN(C)Cc1ccc2c(c1)OCO2	1.66	-66.3% (inactive)
COc1ccc(NC(=S)NCC2CCCO2)c(OC)c1 (stereo unspecified)	0.95	4.95% (inactive)
Nc1c(C(=O)NCCc2ccccc2)nnn1Cc1ccc(Cl)cc1	1.1	-9.55% (inactive)
CCN(CC)S(=O)(=O)c1cccc(C(=O)Nc2cccc(C)c2)c1	0.938	6.2% (inactive)
Cc1cc(NC(=O)Nc2cc(C)nn2-c2ccccc2)n(-c2ccccc2)n1	0.992	0.75% (inactive)
Cc1ccc(Nc2nc(CSc3nnnn3C)cs2)cc1	0.806	19.4% (inactive)
O=C(Cc1c[nH]c2ccccc12)Nc1nc2ccccc2[nH]1	0.845	15.5% (inactive)
CCn1nnnc1SCC(=O)Nc1ccc2c(c1)OCO2	0.992	0.8% (inactive)
O=C(Cn1cnc2c(NCc3ccccc3)ncnc21)NCc1ccc2[nH]ccc2c1	1.1	-9.85% (inactive)
